ULK1 inh – blocks human autophagy kinase ULK1. O75385. AlphaScreen Atg13 phosphorylation by ULK1, luminescence. inhibition, % at 5.96 µM. 30,000 tested, 1.9% active. AID 1259251; in the data active = inhibition above about 43%;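 note: 0% = median of compound wells and 100% = no enzyme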
ASK1 primary – inhibitors of human ASK1 kinase. inhibition, % at 7.44 µM. 22,000 tested, 0.99% active. Q99683. AlphaScreen MKK6 phosphorylation by ASK1, luminescence; in the data active = inhibition above about 35%;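 note: 0% = median of compound wells and 100% = no enzyme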
Starred values were filed as active, the others as inactive; nt = no result shown. Compounds with a hit are over-represented: about 2.4% of the library has one in this group of screens.

SMILES | ULK1 inh | ASK1 primary
COc1cc(NC(=O)c2cccc(-n3cc(NC(=O)Nc4ccccc4)cn3)c2)cc(OC)c1OC | -33 | 5
CC(C(=O)Nc1cnn(-c2cccc(C(=O)Nc3ccc(N4CCOCC4)cc3)c2)c1)c1ccccc1 (stereo not drawn) | -12 | -11
CC(C)n1cnc2c(NCc3cccnc3)nc(Nc3nc4ccccc4n3C)nc21 | 7 | -15
c1ccc(CN2CCC(Nc3nccc(Nc4ccc(N5CCOCC5)cc4)n3)CC2)cc1 | 14 | 16
O=C(c1cccc(Nc2nccc(-c3ccc4nc(C5CC5)[nH]c(=O)c4c3)n2)c1)N1CCCC1 | 80* | -26
Cc1cc(NCCc2ccc(O)cc2)nc(Nc2ccc(N3CCOCC3)cc2)n1 | 8 | 34
COc1cccc(CNC(=O)c2c[nH]c3cc(-c4ccncc4)ccc23)c1 | -14 | 1
c1ccc(-c2nc(NCC3CCCO3)c3[nH]cnc3n2)cc1 (stereo not drawn) | 7 | 15
COc1ccc(C(=O)c2oc3ccc(NC(C)=O)cc3c2C)cc1 | 58* | nt
CS(=O)(=O)NC1CCC(Nc2cc(Nc3ccccc3C(N)=O)c(C(F)(F)F)cn2)CC1 (stereo not drawn) | 22 | -52
Cc1cnnn1-c1ccc(Nc2nccc(-c3ccc(NS(C)(=O)=O)cc3)n2)cc1 | 49* | 6
COc1cc(Nc2nc(Nc3cccnc3)nc3nc[nH]c23)cc(OC)c1OC | 23 | -3
Cc1cnc(Nc2cccc(N(C)C)c2)nc1NCCCN1CCCC1=O | 20 | -8
Cc1cc(NCc2cccc(C(F)(F)F)c2)nc(-c2ccc(C(N)=O)cc2)n1 | -28 | -7
O=C1Cc2cc(NC(=O)c3ccc(Br)cc3)ccc2N1 | -14 | nt
CNS(=O)(=O)c1ccccc1Nc1cc(Nc2ccc(N3CCOCC3)cc2OC)ncc1C(F)(F)F | 91* | 8
CNC(=O)c1ccccc1Nc1cc(NC(=O)Cc2cccc(F)c2)ncc1C(F)(F)F | 55* | -3
CC(=O)Nc1ccc(NC(=O)c2cccc(-c3ccc(C(=O)NC4CC4)cc3)c2)cc1 | 47* | 9
Oc1ccc(CCNc2nc(Nc3ccc(-n4ccnc4)cc3)nc3nc[nH]c23)cc1 | 50* | -66
COc1ccc(CCNc2nc(Nc3ccc4ncccc4c3)ncc2C)cc1 | 32 | -4
CN(C)CC(=O)Nc1cccc(CNC(=O)Nc2ccc(-c3cn[nH]c3)cc2)c1 | 96* | 12
Cc1ncn(-c2ccc(Nc3ncc4cccc(-c5ccnc(N6CCOCC6)c5)c4n3)cc2)n1 | 16 | 24
COc1nc(N)nc(-c2ccccc2)n1 | -1 | 14
CCN(CC)C(=O)C1CCCN(c2ccc(-n3cc(CC(=O)NCCCN4CCCC4=O)c4ccccc43)nn2)C1 (stereo not drawn) | 8 | -7
CNC(=O)c1ccccc1Nc1cc(NC(=O)Cc2cccs2)ncc1C(F)(F)F | 46* | 4
SMILES | ULK1 inh | ASK1 primary
CC(=O)Oc1c(C)c(C)c2c(c1C)CCC(C)(CCCC(C)CCCC(C)CCCC(C)C)O2 (stereo not drawn) | 2 | nt
O=C(OC[C@H]1O[C@H](OC(=O)c2cc(O)c(O)c(OC(=O)c3cc(O)c(O)c(O)c3)c2)[C@H](OC(=O)c2cc(O)c(O)c(OC(=O)c3cc(O)c(O)c(O)c3)c2)[C@@H](OC(=O)c2cc(O)c(O)c(OC(=O)c3cc(O)c(O)c(O)c3)c2)[C@@H]1OC(=O)c1cc(O)c(O)c(OC(=O)c2cc(O)c(O)c(O)c2)c1)c1cc(O)c(O)c(OC(=O)c2cc(O)c(O)c(O)c2)c1 | 86* | nt
COc1ccc(Nc2nc(NCc3cccc(C(F)(F)F)c3)c3cc(OC)c(OC)cc3n2)cc1 | -26 | 2
CC(C)N(CCNc1nc(Nc2ccccc2)nc2nc[nH]c12)C(C)C | 14 | -12
CC(C)N(CCNc1nc(N2CCCC2CO)nc2c1ncn2-c1ccsc1)C(C)C (stereo not drawn) | -4 | -41
Cc1cc(Nc2ccc(OCCN3CCCCC3)cc2)nc(Nc2ccc(N3CCOCC3)cc2)n1 | 9 | 10
COc1cc(Nc2nc(Nc3nccc4ccccc34)nc3nc[nH]c23)cc(OC)c1OC | 1 | -8
CNC(=O)c1cc(F)ccc1Nc1cc(Nc2ccc(N3CCOCC3)cc2OC)ncc1C(F)(F)F | 84* | 17
CCCNc1nc(Nc2ccc(N3CCOCC3)cc2)nc2cc(OC)c(OC)cc12 | 9 | 30
CC(C)c1cccc(C(C)C)c1NC(=O)CN(CC(=O)O)CC(=O)O | 3 | nt
CC(C)NC(=O)c1cccc(NC(=O)Nc2ccc(-c3ncnc4[nH]cc(Cl)c34)cc2)c1 | 70* | 20
Cc1ncn(-c2ccc(Nc3nccc(-c4ccc(S(C)(=O)=O)cc4)n3)cc2)n1 | 2 | -12
N#Cc1ccc(Nc2ncc(Cl)c(Nc3ccccc3C(N)=O)n2)cc1 | 46* | -8
CC(C)n1cnc2c(NCc3cccnc3)nc(Nc3ccncc3)nc21 | -6 | -4
OC1CCC(Nc2nc(Nc3ccccc3)c3ncn(-c4ccsc4)c3n2)CC1 (stereo not drawn) | 23 | 9
CCCC(O)(CCC)C(=O)NNc1ccccc1C | -7 | nt
COc1cc2nc(Nc3ccc(-n4ccnc4)cc3)nc(Nc3ccc(N4CCOCC4)cc3)c2cc1OC | -2 | 17
Cc1cnc(Nc2ccncc2)nc1NCc1ccccc1 | 17 | 7
COc1cc(Nc2nc(Nc3ccc4ncccc4c3)ncc2C)cc(OC)c1OC | 63* | 16
OCCNc1nc(Nc2ccc(-n3ccnc3)cc2)nc2nc[nH]c12 | 56* | -60
c1ccc(CN2CCC(Nc3ncnc4nc(Nc5ccncn5)[nH]c34)CC2)cc1 | 55* | 5
N[C@H]1CC[C@@H](C(=O)Nc2cccc3cnccc23)C1 | -1 | -9
O=C(NCCN1CCOCC1)c1cccc(-n2ncc3cc(Nc4c(Cl)ccc5c4OCO5)ccc32)c1 | -37 | -21
CC(C)n1cnc2c(NCCO)nc(Nc3ccccn3)nc21 | 9 | -8
COc1cc2nc(Nc3ccncn3)nc(Nc3ccc(N4CCOCC4)cc3)c2cc1OC | -26 | 22
SMILES | ULK1 inh | ASK1 primary
CCN(CC)c1nc(NCCOc2ccccc2)nc(Nc2cnccn2)n1 | -21 | 1
O=C(Nc1ccc(N2CCOCC2)cc1)c1cccc(Nc2ccc(-n3ccnc3)cc2)n1 | 50* | -3
CN(C)CCNc1cc(-c2ccccn2)nc(-c2ccccc2)n1 | 3 | nt
NC(=O)c1ccccc1Nc1cc(NC(=O)Cc2ccc(F)cc2)ncc1C(F)(F)F | 31 | 10
CC(C)n1cnc2c(Nc3ccc4c(c3)OCO4)nc(NCc3ccc4c(c3)OCO4)nc21 | -11 | 40*
c1ccc(OCCNc2nc(Nc3ncccn3)nc3nc[nH]c23)cc1 | 5 | 9
c1ccc(CN2CCC(Nc3nc(Nc4ccccc4)nc4c3ncn4-c3ccsc3)CC2)cc1 | 4 | 17
Oc1ccc(CCNc2nc(Nc3ncccn3)nc3nc[nH]c23)cc1 | 8 | -6
Cc1cc(Nc2ccccc2)nc(-c2ccc(C(=O)N3CCN(C)CC3)cc2)n1 | 3 | -10
CNC(=O)c1cc(F)ccc1Nc1cc(Nc2ccc(N3CCCC3=O)cc2)ncc1C(F)(F)F | 73* | 12
CCOC(=O)c1oc2cc(NC(=O)c3cc(OC)cc(OC)c3)ccc2c1C | -8 | nt
COc1cc(NC(=O)c2ccc3nc(N4CCCC4CO)sc3c2)cc(OC)c1OC (stereo not drawn) | -6 | 3
COc1ccc(-c2nc(Nc3ccc(NC(C)=O)cc3)c3ncn(C(C)C)c3n2)cn1 | 50* | 10
Cc1c(C)c2c(c(C)c1OC(=O)CCC(=O)O)CC[C@@](C)(CCC[C@H](C)CCC[C@H](C)CCCC(C)C)O2 | 73* | nt
CCOc1ccc2oc(C)c(C(=O)Nc3cccc(OC)c3)c2c1 | -19 | nt
CN(C)c1cccc(Nc2nc(NCCO)c3ncn(Cc4ccc(C(F)(F)F)cc4)c3n2)c1 | 54* | 7

Screens: PubChem, The Scripps Research Institute Molecular Screening Center
